Targets with a hit are over-represented here; the source holds about 8,800 in all. About 0.5% of all pairs of compound and target were hits.
Legend:
Assay in all cases: log2 fold change, soluble protein after heating vs DMSO (PISA); higher = thermal stabilisation; K562 lysate, 10 uM; active = over 0.2 and 3.5 SD of the protein, either way, in both replicates (recomputed)
[1] = compound: NCC(=O)Nc1ccc(-n2nc(C(F)(F)F)cc2-c2ccc3c(ccc4ccccc43)c2)cc1
Procedure, shortened: (§1)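 Quantification was by TMTpro 16plex LC-MS/MS with equalised channel sums, applied to the supernatant after 21,000xg for 90 min. Samples were crude K562 extract at 1 mg/mL protein in PBS pH 7.4 with 1 mM MgCl2, treated with 10 μM compound for 30 min, heated for 3 min across 48°C-58°C, pooled and brought to 0.5% NP-40 at 4°C. Values are log-two fold changes in thermal stability relative to solvent controls, from duplicates.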

vorinostat = compound: O=C(CCCCCCC(=O)Nc1ccccc1)NO [vorinostat]
Procedure, shortened: as §1

silmitasertib = compound: O=C(O)c1ccc2c(c1)nc(Nc1cccc(Cl)c1)c1ccncc12 [silmitasertib]
Procedure, shortened: as §1

[2] = compound: O=C1NC(=O)C(c2cnc3ccccn23)=C1c1cn2c3c(cc(F)cc13)CN(C(=O)N1CCCCC1)CC2
Procedure, shortened: as §1

entospletinib = compound: c1cn2cc(-c3ccc4cn[nH]c4c3)nc(Nc3ccc(N4CCOCC4)cc3)c2n1 [entospletinib]
Procedure, shortened: as §1

Measured: log2 fold change

MSH2 (UniProt P43246)
UniProt P43246, sequence (P43246 whole entry, looked up): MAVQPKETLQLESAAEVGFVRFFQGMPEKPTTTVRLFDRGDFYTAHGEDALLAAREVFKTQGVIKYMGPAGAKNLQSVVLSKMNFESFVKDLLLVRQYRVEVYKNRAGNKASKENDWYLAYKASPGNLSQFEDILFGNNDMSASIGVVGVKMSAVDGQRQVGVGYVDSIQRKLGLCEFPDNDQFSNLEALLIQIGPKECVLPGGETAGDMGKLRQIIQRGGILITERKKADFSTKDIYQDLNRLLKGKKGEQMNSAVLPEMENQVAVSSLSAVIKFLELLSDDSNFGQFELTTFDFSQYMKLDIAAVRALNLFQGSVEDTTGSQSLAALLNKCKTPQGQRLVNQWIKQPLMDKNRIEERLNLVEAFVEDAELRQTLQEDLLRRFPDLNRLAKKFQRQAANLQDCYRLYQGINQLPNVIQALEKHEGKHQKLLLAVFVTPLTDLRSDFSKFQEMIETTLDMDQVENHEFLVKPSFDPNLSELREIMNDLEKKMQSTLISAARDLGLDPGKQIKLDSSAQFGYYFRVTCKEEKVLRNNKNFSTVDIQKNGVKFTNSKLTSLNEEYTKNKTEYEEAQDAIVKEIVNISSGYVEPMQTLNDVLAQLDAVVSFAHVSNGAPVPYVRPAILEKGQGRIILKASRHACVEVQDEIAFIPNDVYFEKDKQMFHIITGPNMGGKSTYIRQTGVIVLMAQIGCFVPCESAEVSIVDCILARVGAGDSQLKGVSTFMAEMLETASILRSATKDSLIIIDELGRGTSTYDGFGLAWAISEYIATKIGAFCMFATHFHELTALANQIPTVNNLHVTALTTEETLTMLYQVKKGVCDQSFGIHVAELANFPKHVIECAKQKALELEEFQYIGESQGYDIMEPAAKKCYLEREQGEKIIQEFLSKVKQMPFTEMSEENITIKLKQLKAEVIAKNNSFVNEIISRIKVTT
active: vorinostat -0.287
inactive: [1] 0.006 | silmitasertib 0.027 | [2] -0.022 | entospletinib 0.034

NNT (UniProt Q13423)
inactive: [1] 0.02 | vorinostat 0.023 | silmitasertib -0.001 | [2] -0.036 | entospletinib -0.01

NUP205 (UniProt Q92621)
active: vorinostat -0.335
inactive: [1] 0.003 | silmitasertib 0.037 | [2] 0.001 | entospletinib 0.005

NEK7 (UniProt Q8TDX7)
inactive: [1] -0.037 | silmitasertib 0.105 | [2] 0.003 | entospletinib 0.012
active: vorinostat -0.338

PAIP2 (UniProt Q9BPZ3)
UniProt Q9BPZ3, sequence (Q9BPZ3 whole entry, looked up): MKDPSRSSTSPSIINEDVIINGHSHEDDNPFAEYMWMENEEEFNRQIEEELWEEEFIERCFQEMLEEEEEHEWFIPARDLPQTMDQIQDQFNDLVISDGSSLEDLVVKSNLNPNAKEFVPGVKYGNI
inactive: [1] 0.033 | vorinostat 0.054 | silmitasertib -0.052 | [2] -0.025 | entospletinib -0.027

NBEAL2 (UniProt Q6ZNJ1)
inactive: [1] -0.025 | silmitasertib 0.047 | [2] 0.02 | entospletinib 0.026
active: vorinostat -0.341

PAK1 (UniProt Q13153)
UniProt Q13153, sequence (Q13153 whole entry, looked up): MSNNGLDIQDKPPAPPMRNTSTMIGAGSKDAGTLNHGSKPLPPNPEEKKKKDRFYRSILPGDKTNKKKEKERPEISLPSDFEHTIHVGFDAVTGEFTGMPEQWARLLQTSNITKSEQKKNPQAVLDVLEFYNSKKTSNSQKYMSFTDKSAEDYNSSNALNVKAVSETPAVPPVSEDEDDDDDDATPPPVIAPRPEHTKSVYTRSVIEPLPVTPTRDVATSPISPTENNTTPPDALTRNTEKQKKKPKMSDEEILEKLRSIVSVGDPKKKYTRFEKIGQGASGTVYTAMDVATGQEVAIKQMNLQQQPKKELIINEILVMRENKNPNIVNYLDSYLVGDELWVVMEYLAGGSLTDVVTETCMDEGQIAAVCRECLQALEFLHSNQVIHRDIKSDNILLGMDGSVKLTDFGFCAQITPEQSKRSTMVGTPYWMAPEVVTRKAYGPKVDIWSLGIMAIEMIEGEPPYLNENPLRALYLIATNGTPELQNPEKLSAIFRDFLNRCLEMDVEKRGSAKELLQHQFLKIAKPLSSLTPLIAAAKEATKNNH
inactive: [1] 0.008 | vorinostat 0.13 | silmitasertib -0.046 | [2] -0.001 | entospletinib 0.051

NUF2 (UniProt Q9BZD4)
active: vorinostat -0.242
inactive: [1] 0.005 | silmitasertib 0.017 | [2] 0.008 | entospletinib 0.016

NELFA (UniProt Q9H3P2)
inactive: [1] -0.057 | silmitasertib -0.004 | [2] 0.008 | entospletinib -0.027
active: vorinostat -0.309

MTHFD1, A0A384N5Y3
MTHFD1, A0A384N5Y3, sequence (A0A384N5Y3 whole entry, looked up): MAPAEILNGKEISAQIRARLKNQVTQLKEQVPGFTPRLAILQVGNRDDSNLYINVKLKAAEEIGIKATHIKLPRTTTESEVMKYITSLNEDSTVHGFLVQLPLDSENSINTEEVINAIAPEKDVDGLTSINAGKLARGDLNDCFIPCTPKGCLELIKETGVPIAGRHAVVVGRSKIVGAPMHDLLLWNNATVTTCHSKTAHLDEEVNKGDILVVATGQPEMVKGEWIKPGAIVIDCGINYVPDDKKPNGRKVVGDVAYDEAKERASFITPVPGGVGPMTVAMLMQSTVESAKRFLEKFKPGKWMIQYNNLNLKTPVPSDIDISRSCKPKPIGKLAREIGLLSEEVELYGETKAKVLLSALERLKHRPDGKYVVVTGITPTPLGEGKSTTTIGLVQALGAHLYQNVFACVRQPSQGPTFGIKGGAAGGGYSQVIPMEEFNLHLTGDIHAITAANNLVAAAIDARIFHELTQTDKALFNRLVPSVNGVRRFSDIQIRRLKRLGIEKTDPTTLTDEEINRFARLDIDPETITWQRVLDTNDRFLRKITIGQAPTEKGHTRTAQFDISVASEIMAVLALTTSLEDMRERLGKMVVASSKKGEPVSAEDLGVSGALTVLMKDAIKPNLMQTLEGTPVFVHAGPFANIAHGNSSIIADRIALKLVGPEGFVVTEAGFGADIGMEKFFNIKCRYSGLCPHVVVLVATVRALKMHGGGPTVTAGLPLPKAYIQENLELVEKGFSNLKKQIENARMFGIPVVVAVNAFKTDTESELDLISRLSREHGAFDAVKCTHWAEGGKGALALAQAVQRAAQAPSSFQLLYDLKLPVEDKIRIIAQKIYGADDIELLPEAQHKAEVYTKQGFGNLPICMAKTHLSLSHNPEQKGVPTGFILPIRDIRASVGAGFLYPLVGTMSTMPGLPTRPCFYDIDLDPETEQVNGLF
inactive: [1] 0.036 | silmitasertib 0.056 | [2] 0.028 | entospletinib 0.026
active: vorinostat -0.243

NAT1 (UniProt P18440)
UniProt P18440, sequence (P18440 whole entry, looked up): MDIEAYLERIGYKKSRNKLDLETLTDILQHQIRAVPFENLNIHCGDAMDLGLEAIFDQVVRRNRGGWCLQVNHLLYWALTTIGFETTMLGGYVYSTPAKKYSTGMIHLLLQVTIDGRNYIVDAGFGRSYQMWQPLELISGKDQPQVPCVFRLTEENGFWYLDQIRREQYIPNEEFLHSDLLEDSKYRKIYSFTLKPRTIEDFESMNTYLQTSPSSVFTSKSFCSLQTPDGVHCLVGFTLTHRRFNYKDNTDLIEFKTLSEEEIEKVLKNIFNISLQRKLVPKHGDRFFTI
active: silmitasertib 0.275
inactive: [1] -0.049 | vorinostat 0.144 | [2] 0.032 | entospletinib -0.04

MRPL51 (UniProt Q4U2R6)
inactive: [1] -0.03 | vorinostat -0.067 | silmitasertib -0.054 | [2] 0.121 | entospletinib 0.003

NCAPG2 (UniProt Q86XI2)
active: vorinostat -0.598
inactive: [1] 0.002 | silmitasertib 0.015 | [2] -0.016 | entospletinib 0.009

NTPCR (UniProt Q9BSD7)
UniProt Q9BSD7, sequence (Q9BSD7 whole entry, looked up): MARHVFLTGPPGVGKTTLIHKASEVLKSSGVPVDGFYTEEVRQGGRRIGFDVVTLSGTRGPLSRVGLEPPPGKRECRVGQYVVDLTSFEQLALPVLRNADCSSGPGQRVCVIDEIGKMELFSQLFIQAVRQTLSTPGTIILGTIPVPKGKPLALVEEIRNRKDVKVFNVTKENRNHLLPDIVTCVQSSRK
active: vorinostat -0.331
inactive: [1] 0.014 | silmitasertib 0.029 | [2] 0.003 | entospletinib 0.059

MYO1C (UniProt O00159)
UniProt O00159, sequence (O00159 whole entry, looked up): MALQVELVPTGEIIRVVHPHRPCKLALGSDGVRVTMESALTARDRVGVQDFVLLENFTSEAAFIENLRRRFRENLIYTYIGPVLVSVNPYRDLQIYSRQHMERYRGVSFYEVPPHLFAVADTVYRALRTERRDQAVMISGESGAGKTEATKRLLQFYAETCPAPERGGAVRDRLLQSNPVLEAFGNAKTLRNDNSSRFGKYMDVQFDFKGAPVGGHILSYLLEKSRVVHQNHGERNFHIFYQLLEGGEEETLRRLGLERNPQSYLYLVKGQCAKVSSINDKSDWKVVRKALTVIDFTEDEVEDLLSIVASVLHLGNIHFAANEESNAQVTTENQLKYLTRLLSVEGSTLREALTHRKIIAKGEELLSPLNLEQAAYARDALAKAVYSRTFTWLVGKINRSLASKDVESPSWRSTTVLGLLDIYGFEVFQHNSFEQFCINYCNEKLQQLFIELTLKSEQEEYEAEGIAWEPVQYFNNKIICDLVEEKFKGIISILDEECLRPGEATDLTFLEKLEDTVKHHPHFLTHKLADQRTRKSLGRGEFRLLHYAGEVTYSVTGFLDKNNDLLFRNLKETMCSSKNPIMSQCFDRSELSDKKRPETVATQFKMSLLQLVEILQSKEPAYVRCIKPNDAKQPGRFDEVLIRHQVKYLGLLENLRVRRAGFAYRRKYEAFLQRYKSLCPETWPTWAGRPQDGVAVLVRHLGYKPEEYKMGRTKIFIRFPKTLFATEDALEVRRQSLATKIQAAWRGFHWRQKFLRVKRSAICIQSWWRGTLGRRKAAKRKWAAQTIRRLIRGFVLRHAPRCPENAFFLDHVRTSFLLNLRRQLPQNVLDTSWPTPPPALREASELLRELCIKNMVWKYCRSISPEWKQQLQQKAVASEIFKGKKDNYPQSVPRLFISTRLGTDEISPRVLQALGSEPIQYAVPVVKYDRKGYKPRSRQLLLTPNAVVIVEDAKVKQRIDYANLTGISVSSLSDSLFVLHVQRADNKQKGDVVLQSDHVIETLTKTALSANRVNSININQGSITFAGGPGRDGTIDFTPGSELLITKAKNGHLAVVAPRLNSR
inactive: [1] -0.017 | vorinostat -0.171 | silmitasertib 0.015 | [2] 0.11 | entospletinib 0.033

MTCH2 (UniProt Q9Y6C9)
UniProt Q9Y6C9, sequence (Q9Y6C9 whole entry, looked up): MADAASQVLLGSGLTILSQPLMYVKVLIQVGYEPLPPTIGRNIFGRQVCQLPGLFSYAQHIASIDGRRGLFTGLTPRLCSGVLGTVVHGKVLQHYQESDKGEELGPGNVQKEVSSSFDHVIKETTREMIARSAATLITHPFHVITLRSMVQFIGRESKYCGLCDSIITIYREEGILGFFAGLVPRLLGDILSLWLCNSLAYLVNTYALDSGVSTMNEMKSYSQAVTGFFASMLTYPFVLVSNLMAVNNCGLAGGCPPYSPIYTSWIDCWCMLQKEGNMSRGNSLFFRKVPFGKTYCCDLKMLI
active: vorinostat -0.432
inactive: [1] -0.016 | silmitasertib -0.001 | [2] -0.075 | entospletinib 0.026

NMT1 (UniProt P30419)
UniProt P30419, sequence (P30419 whole entry, looked up): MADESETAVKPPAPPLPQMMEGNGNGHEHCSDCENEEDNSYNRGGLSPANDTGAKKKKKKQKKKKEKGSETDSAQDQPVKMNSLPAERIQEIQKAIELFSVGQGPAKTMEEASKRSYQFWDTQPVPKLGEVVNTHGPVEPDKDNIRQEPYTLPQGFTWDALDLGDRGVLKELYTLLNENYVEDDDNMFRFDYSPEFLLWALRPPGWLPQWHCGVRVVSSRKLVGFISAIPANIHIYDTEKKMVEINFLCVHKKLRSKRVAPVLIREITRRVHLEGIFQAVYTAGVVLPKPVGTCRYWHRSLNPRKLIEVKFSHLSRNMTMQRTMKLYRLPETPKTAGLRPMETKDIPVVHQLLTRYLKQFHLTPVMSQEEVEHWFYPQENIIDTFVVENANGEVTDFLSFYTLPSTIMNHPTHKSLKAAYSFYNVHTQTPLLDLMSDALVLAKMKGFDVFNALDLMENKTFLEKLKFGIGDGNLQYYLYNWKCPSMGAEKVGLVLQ
inactive: vorinostat 0.028 | silmitasertib -0.03 | [2] -0.036 | entospletinib 0.034
active: [1] -0.35

MTHFD1L (UniProt B7ZM99)
inactive: [1] 0.031 | silmitasertib 0.07 | [2] 0.045 | entospletinib -0.02
active: vorinostat -0.408

NUDT6 (UniProt P53370)
inactive: [1] 0.128 | vorinostat 0.038 | silmitasertib -0.096 | [2] 0.02 | entospletinib -0.225

NEDD8 (UniProt Q15843)
UniProt Q15843, sequence (Q15843 whole entry, looked up): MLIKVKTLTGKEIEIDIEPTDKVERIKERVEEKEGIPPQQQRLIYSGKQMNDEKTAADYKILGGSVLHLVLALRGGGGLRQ
inactive: [1] -0.033 | vorinostat 0.195 | silmitasertib -0.12 | [2] 0.038 | entospletinib -0.082

OTC (UniProt P00480)
inactive: [1] 0.097 | vorinostat 0.087 | silmitasertib -0.029 | [2] -0.157 | entospletinib -0.028

MTOR (UniProt P42345)
active: vorinostat -0.305
inactive: [1] -0.035 | silmitasertib 0.146 | [2] -0.013 | entospletinib -0.024

PARG (UniProt Q86W56)
active: vorinostat -0.363
inactive: [1] 0.006 | silmitasertib -0.035 | [2] 0.018 | entospletinib 0.006

MYO10 (UniProt Q9HD67)
inactive: [1] 0.401 | vorinostat -0.038 | silmitasertib 0 | [2] 0.159

NUP98 (UniProt P52948)
active: vorinostat -0.231
inactive: [1] 0.021 | silmitasertib 0.001 | [2] 0.001 | entospletinib -0.012

Reference: the supplement of paper PMC10849652
